The structures appear in SMILES notation. The whole screen tested about 4,600 compounds, of which about 2,900 (63%) were called active.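 Rule for the calls: active = inhibition of yeast growth at or above a set limit in either of two replicates at 10 µM; inactive = the rest.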 The set was probably picked from earlier hits. Many of the other results were omitted from the sample, so actives are more common in it than they were.

The nature of the test: growth inhibitors of wild-type TIM10 yeast, confirmation, counter-screen for tim10-1 synthetic lethality project, single concentration, luminescence, S. cerevisiae (AID 463215).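 Note: isogenic wild-type TIM10 control yeast grown in succinate dextrose medium; 0% = yeast with DMSO and 100% = medium wells lacking yeast.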 Conditions: S. cerevisiae tim10 strain growth, BacTiter-Glo luminescence, 24 h; at 10 µM; stronger effect = higher value. For orientation: Counterscreens check selectivity or assay interference.
As to `COc1cccc(N2C(=O)NC(=O)/C(=C\c3ccc([N+](=O)[O-])s3)C2=O)c1`, the inhibition (commonly the percentage by which the read-out fell short of the control) is 39.2% (active).

Consider `Cc1ccc(-c2nc3ccccc3c(=O)n2-c2ccc(Br)cn2)cc1`, for which the inhibition is 46.5% (active).

Take `C/C(=N/O)c1ccc2ccc3ccccc3c2c1`: the inhibition was 42.5% (active).

For `Cc1cc2ccccn2c1C(C[N+](=O)[O-])c1c(F)cccc1Cl` (stereo not given), the inhibition was 36.1% (active).

For the molecule `O=C1NC(=O)N(c2ccccc2)C(=O)/C1=C/c1ccc([N+](=O)[O-])s1`, the inhibition was 40% (active).

The values above are taken from PubChem BioAssay AID463215 (Sanford-Burnham Center for Chemical Genomics, 2010).
